Experimental findings from publication PMC7826789 (International Journal of Molecular Sciences, 2021) are described below.
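Note: KINOMEscan scanMAX binding as percent activity remaining versus control; lower means stronger binding.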

The test system of this assay is FLT3(ITD). The following applies: Compound Concentration (nM):1000.
As for `CCn1c(-c2nonc2N)nc2c(C#CC(C)(C)O)nc(OCCNC)cc21.Cl` [GSK949675], the “Percent Control” value was determined as 100%.

With `COc1cc(/C=N/Nc2ncnc3[nH]ncc23)ccc1O` [GW578748X], the “Percent Control” value is given as 43%. Under `COc1cc(N2CCN(C(C)C)CC2)ccc1Nc1nc(Nc2ccc(F)cc2C(=O)NC[C@@H](O)CO)c2cc[nH]c2n1` [GSK1392956A] stands 88%.

Turning to `Cl.c1ccc(Cc2nc3ccc(Nc4ncnc5ccccc45)cc3[nH]2)cc1` [GR269666A], the “Percent Control” value is 100%.

Consider `C[C@@H](Oc1cc(-n2cnc3ccc(OC4CCN(C)CC4)cc32)sc1C(N)=O)c1ccccc1Cl` [GSK579289A], for which the “Percent Control” value was found to be 38%. Under `CC1=C(C(=O)Nc2ccc3[nH]ncc3c2)C(c2ccc(Cl)c(Cl)c2)CC(=O)N1` (stereo not shown) [GSK299115A] stands 100%; under `COc1cccc(-n2ncc3c(N/N=C/c4ccncc4)ncnc32)c1` [GW784752X], 67%; under `COc1cc2ncnc(Nc3ccc4c(cnn4Cc4ccccc4)c3)c2cc1OC.Cl` [GW282449A], 96%. Under `Cl.O=C(Nc1ccc(Oc2ccc3[nH]c(NC(=O)c4ccco4)nc3c2)cc1)Nc1cc(C(F)(F)F)ccc1F` [GW683134A] stands 3.7%; under `CC(C)COC(=O)c1ccc2c(c1)/C(=C/Nc1ccc(S(N)(=O)=O)cc1)C(=O)N2` [GW416981X], 3%. With `COc1ccc2[nH]c3c4[nH]c5ccc(OC)cc5c4c4c(c3c2c1)C(=O)NC4=O` [GW296115X], the “Percent Control” value amounted to 2.1%. Under `COc1ccc2c(-c3ccnc(Nc4cccc(OC(F)(F)F)c4)n3)cnn2n1` [GW810372X] stands 49%; under `COc1ccc2cc(-c3c(-c4ccncc4)nc(-c4ccc(S(C)(=O)=O)cc4C)n3C)ccc2c1` [SB-633825], 100%.

Regarding `O=C1Nc2ccc(C(=O)c3ccco3)cc2C1=Cc1cc(Cl)c(O)c(Cl)c1` [GW406108X], the “Percent Control” value amounted to 47%.

With `CCS(=O)(=O)c1ccc(OC)c(Nc2ncc(-c3cccc(F)c3)o2)c1` [GW621970X], the “Percent Control” value was 5.8%. Under `CC1=C(C(=O)Nc2ccc3[nH]ncc3c2)C(c2ccc3ccccc3c2)CC(=O)N1` (stereo not shown) [GSK270822A] stands 100%; under `COc1cc(C=NNc2ncnc3c2cnn3-c2ccccc2)ccc1O` [GW513184X], 30%; under `Cl.O=C(O[C@H]1CN[C@H](C#Cc2cc3ncnc(Nc4ccc5c(cnn5Cc5ccccc5)c4)c3s2)C1)N1CCOCC1` [GSK200398A], 98%. The same measure for `O=C(Nc1n[nH]c2nc(-c3ccc(O)cc3)c(Br)cc12)C1CC1` [SB-725317]: 68%. The same measure for `Cl.O=C(Nc1ccc(Oc2ccc3[nH]c(NC(=O)c4ccccc4)nc3c2)cc1)Nc1cc(C(F)(F)F)ccc1F` [GW709042A]: 3.7%. `CCS(=O)(=O)c1ccc(OC)c(Nc2ncc(-c3cccc(OC)c3)o2)c1` [GW580509X]: the “Percent Control” value was 8.2%. The same measure for `COc1ccccc1-c1cc(/C=C2\C(=O)Nc3ncc(Br)cc32)cc(Br)c1O` [GW442130X]: 100%; for `NS(=O)(=O)c1ccc(N/N=C2\C(=O)Nc3ccc(C(=O)NCCc4c[nH]cn4)cc32)cc1` [GW300660X]: 80%. The same measure for `NS(=O)(=O)c1ccc(N/N=C2\C(=O)Nc3ccc(C(=O)NCc4ccncc4)cc32)cc1` [GW300657X]: 64%; for `NS(=O)(=O)c1ccc(N/N=C2\C(=O)Nc3ccc(Cl)cc32)cc1` [GW280670X]: 59%; for `Cl.O=S1CCN(Cc2ccc(-c3ccc4ncnc(Nc5ccc(OCc6ccccc6)c(F)c5)c4c3)o2)CC1` [GW576924A]: 100%. As for `NS(=O)(=O)c1ccc(N/N=C2\C(=O)Nc3ccc(-c4cnco4)cc32)cc1` [GW276655], the “Percent Control” value is 44%. Under `COc1cccc(-c2c[nH]c3c(N/N=C/c4ccncc4)ncnc23)c1` [GW814408X] stands 21%.
